This note sets out measurements from the supplement of paper PMC12669797.

Counter-ions that a name gives are not always drawn. ± gives the standard deviation of the averaged measurements.

The subject of the test is ES2. The test can be described thus: cell viability relative to DMSO control (MTS) (fraction of DMSO control); higher = more viable cells / less growth inhibition. Particulars: 10 µM; 48 h. A digest of the protocol: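 After 24 h of growth in 96-well plates at 5000 cells per well, TOV-21G and ES2 clear cell carcinoma cells were treated for 48 h with a 367-compound […] library at 10 µM final concentration. Cell viability was measured by MTS assay and expressed relative to vehicle control wells as a fraction.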
Compound `Nc1ncnc2nc(-c3ccc(N4CCOCC4)nc3)cc(-c3cccc(Br)c3)c12` registered a cell viability of 0.795. As for `NC1=N/C(=C2/CCNC(=O)c3[nH]ccc32)C(=O)N1` [Debromohymenialdisine (DBH)], the figure is 1.25; as for `CC(C)C[C@H](NC(=O)[C@@H](O)[C@H](N)Cc1ccccc1)C(=O)O` [Bestatin], 0.885.

As for `CC(C)c1ccc2c(c1)c(SC(C)(C)C)c(CC(C)(C)C(=O)O)n2Cc1ccc(Cl)cc1`, the cell viability is 1.06. As for `Ic1cccc(CSc2nnc(-c3ccncc3)o2)c1` [GSK-3 inhibitor II], the figure is 1.09.

The compound `O=C(O)c1cc(NCc2cc(O)ccc2O)ccc1O` [Lavendustin C] returned a cell viability of 1.36. In the case of `COc1ccc(Cl)cc1C(=O)NCCc1ccc(S(=O)(=O)NC(=O)NC2CCCCC2)cc1` [Glibenclamide], the cell viability was 0.829. `Cc1ccc(NC(=O)c2ccc(CN3CCN(C)CC3)cc2)cc1Nc1nccc(-c2cccnc2)n1` [imatinib mesylate]: the cell viability is 0.956. In turn, `CC1=C(/C=C/C(C)=C/C=C/C(C)=C/C(=O)O)C(C)(C)CCC1` [tretinoin] had a cell viability of 1.01. `CC(C)c1cc(/C=C(\C#N)C(=O)NCCCc2ccccc2)cc(C(C)C)c1O` came in with a cell viability of 1.3 ± 0.21. `COc1ccc(CCN(C)CCCC(C#N)(c2ccc(OC)c(OC)c2)C(C)C)cc1OC` (centres undefined) [Verapamil] had a cell viability of 0.953. Compound `CSc1ccc(/C=C2/C(C)=C(CC(=O)O)c3cc(F)ccc32)cc1` [Sulindac sulfide] showed a cell viability of 1.38. `COC(=O)[C@H](CC(C)C)NC(=O)c1ccc(NC[C@@H](N)CS)cc1-c1ccccc1` showed a cell viability of 1.09. Take `O=C([O-])c1ccccc1O.[Na+]` [Sodium salicylate]: the cell viability is 0.785.
